ERb SRC1 inh = blocks coactivator binding to human estrogen receptor beta; Q92731; TR-FRET ER-beta LBD / SRC1-Cy5 peptide binding; receptor agonist-loaded with 1 µM estradiol; inhibition, % at 25.6 µM; 86,000 compounds, 1.3% hits; AID 633;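 active = compounds whose percent inhibition of the receptor-coactivator binding signal exceeds about 50% in the single-dose screen, limit read from the data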;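 note: 0% = receptor plus peptide wells without compound and 100% = peptide-only wells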
Target sequence (Q92731 whole entry, looked up, the tested form may be a part): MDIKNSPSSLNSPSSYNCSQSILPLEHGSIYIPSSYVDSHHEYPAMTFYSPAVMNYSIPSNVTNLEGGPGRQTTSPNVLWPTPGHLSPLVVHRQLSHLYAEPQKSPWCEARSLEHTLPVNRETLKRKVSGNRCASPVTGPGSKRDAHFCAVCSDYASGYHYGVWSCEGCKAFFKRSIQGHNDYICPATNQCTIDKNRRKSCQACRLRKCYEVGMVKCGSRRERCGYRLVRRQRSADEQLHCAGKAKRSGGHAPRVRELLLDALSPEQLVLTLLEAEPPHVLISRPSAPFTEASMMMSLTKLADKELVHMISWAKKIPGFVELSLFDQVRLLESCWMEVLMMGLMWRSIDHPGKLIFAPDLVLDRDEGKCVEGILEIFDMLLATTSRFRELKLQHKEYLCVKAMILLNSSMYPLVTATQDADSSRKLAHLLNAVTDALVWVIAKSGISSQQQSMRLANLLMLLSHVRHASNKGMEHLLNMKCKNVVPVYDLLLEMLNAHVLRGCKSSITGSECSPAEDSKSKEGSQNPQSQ
ERa SRC1 pot = ER-alpha (human) coactivator binding potentiation; TR-FRET ERalpha-LBD/SRC-Cy5 coactivator binding, 2 h; 100 = basal binding, no effect; coactivator binding (% of control), % at 25.6 µM; 86,000 compounds, 1.3% hits; in the data active = activity above about 200%;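 note: binding measured in presence of low estradiol as agonist stimulus; 0% = peptide alone without receptor and 100% = receptor with peptide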
IL1B NFkB inh = blocks IL-1B driven NFkB nuclear translocation in HUVEC cells; HUVEC IL-1B NFkB p65 nuclear translocation imaging; inhibition, % at 2 µM; 94,000 compounds, 0.43% hits;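 active = inhibition above about 30% together with a positive call from visual inspection of the well image, limit read from the data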;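 note: nuclear over cytoplasmic p65 intensity ratio measured by imaging; 0% = IL-1B stimulated DMSO wells and 100% = unstimulated DMSO wells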
NFkB transloc pot = enhances IL-1B driven NFkB nuclear translocation; HUVEC IL-1B NFkB p65 nuclear translocation imaging; activation, % at 2 µM; 94,000 compounds, 0.3% hits; AID 819;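 active = activation above 40%, about the mean plus 3 SD, also judged a hit on visual image review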;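 note: percent activation is computed from the nuclear over cytoplasmic p65 intensity ratio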
ERa coact inh = ER-alpha (human) coactivator binding inhibition; TR-FRET ER-alpha LBD / SRC-1 peptide, estradiol-bound; inhibition, % at 25.6 µM; 86,000 compounds, 1.7% hits; in the data active = inhibition above about 50%;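 note: 0% = receptor plus peptide control and 100% = peptide only without receptor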
IL1B cytotox = toxic to HUVEC cells under IL-1B stimulation; HUVEC cell count loss, Hoechst imaging, IL-1B stimulated; cell count reduction, % at 2 µM; 94,000 compounds, 0.41% hits; AID 845;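 active = cell count reduction more than 3 SD above the screen-wide mean, cut at about 70% in these data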;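 note: normalized per plate to untreated control cells as the no-loss baseline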
Active calls of the source: *; · = not tested or not shown; [ ] = another dose, or the depositor's remark. This is a sample that favours compounds with a hit; in the whole collection about 3.6% have one here.

SMILES | ERb SRC1 inh | ERa SRC1 pot | IL1B NFkB inh | NFkB transloc pot | ERa coact inh | IL1B cytotox
C=CCn1c(SCC(=O)Nc2sc3c(c2C#N)CCC3)nnc1C1COc2ccccc2O1 (stereo unspecified) | · | · | -7.1 | 7.1 | · | -9.5
O=C(c1cccs1)N1CCN(C(=O)C(c2ccccc2)c2ccccc2)CC1 | -3.4 | 105.5 | 39.5* | -39.5 | -2.2 | 0.3
O=C1C2C3C=CC(C3)C2C(=O)N1c1cccc2cccnc12 (stereo unspecified) | 51.1* | 65.1 | 6.7 | -6.7 | 39.8 | -30.8
CNc1nc(SCc2ccc(C)cc2)nc2c1CCCC2 | · | · | 41.8* | -41.8 | · | -10.3
O=C(Oc1ccc2c(c1)OCO2)c1cc2c(s1)CCC2 | 83.3* | 11.2 | -30.1 | 30.1 | 92.5*[fluorescence artefact?] | -13.1
COc1ccc(CCNC(=O)c2ccc3nc(-c4ccco4)c(-c4ccco4)nc3c2)cc1OC | 93.8*[fluorescence artefact?] | 36.0 | -11.4 | 11.4 | 90.1*[fluorescence artefact?] | 11.1
Cc1nnc2n(-c3ccc(Cl)cc3)c(=O)c3c4c(sc3n12)CN(C)CC4 | -3.0 | 107.1 | · | · | -15.5 | ·
O=C1c2cnc3nc(SCc4ccc(Cl)cc4)nn3c2CC2c3ccccc3CCN12 (stereo unspecified) | · | · | 6.9 | -6.9 | · | -6.9
CCCC(=O)Nc1nc2ccc(OCC)cc2s1 | · | · | -6.3 | 6.3 | · | 20.6
CC(C)CCNC(=O)C(c1cccs1)N(CC1CCCO1)C(=O)Cn1nnc2ccccc21 (stereo unspecified) | -4.1 | 99.0 | 99.3* | -99.3 | -2.8 | 91.1*
CCOC(=O)Nc1ccc(OC)cc1S(=O)(=O)N1CCCCC1 | 74.3*[fluorescence artefact?] | 66.2 | -12.9 | 12.8 | 73.7*[fluorescence artefact?] | 8.5
O=S(=O)(Nc1nc2ccccc2nc1NCc1ccco1)c1ccccc1 | 5.8 | 87.1 | -4.0 | 4.0 | -7.7 | -21.1
O=C(Nc1cccc(-c2cn3cccnc3n2)c1)c1ccc2c(c1)OCO2 | 10.2 | 116.1 | -3.2 | 3.2 | 60.5* | -6.0
Cc1ccc(-c2nnc(CSc3nc(C(C)C)nc4sc(C)c(C)c34)o2)cc1 | -8.0 | 91.7 | 5.8 | -5.8 | -13.0 | 23.8
O=C(COc1ccc(Cl)cc1)Nc1nc(-c2ccc(S(=O)(=O)N3CCOCC3)cc2)cs1 | 18.9 | 274.5*[fluorescence artefact?] | -3.6 | 3.6 | 11.5 | 9.7
COC(=O)c1cc(OC)c(OCc2cc(C(=O)OC)oc2C)c(OC)c1 | 4.4 | 99.1 | 25.5 | -25.5 | 7.6 | 88.6*
COCCNC(=S)N/N=C(\C)c1ccc(-n2ccnc2)cc1 | · | · | -12.9 | 12.9 | · | -5.0
COc1ccc(F)cc1CN1CCN(C(=O)CCC(=O)Nc2nnc(C(C)C)s2)CC1 | -3.2 | 117.6 | -18.2 | 18.2 | -1.6 | -25.7
COc1ccc2c(c1)Cc1sc(NC(=O)c3ccccc3)nc1-2 | 1.2 | 113.1 | 20.8 | -20.8 | -0.8 | 19.6
FC(F)(F)c1cccnc1N1CCN(c2ncnc3nc[nH]c23)CC1 | -12.8 | 74.5 | · | · | 56.0*[fluorescence artefact?] | ·
CCCc1cc(NCC2CCCO2)n2c(nc3ccccc32)c1C#N (stereo unspecified) | -4.4 | 103.6 | 16.6 | -16.6 | -5.0 | -89.7
Cc1cc2cc(CNC(=O)c3ccc(S(=O)(=O)N4CCCCC4)cc3)ccc2n1C | 45.9 | 404.3*[fluorescence artefact?] | 12.7 | -12.7 | 22.6 | -4.4
CCOC(=O)c1c(COC(=O)c2ccco2)nc2ccccc2[n+]1[O-] | 3.7 | 84.3 | -12.6 | 12.6 | -10.6 | -19.2
CCCN1C2=C(C(=O)CCC2)C(c2ccc(F)cc2)C2=C1c1ccccc1C2=O (stereo unspecified) | -27.8 | 93.1 | -7.0 | 7.0 | -30.4 | -3.7
O=c1oc2c3c4c(cc2s1)CCCN4CCC3 | 68.0*[fluorescence artefact?] | 27.3 | -20.1 | 20.1 | 72.2*[fluorescence artefact?] | -8.3
SMILES | ERb SRC1 inh | ERa SRC1 pot | IL1B NFkB inh | NFkB transloc pot | ERa coact inh | IL1B cytotox
c1ccc2c(c1)CC1(CCCC1)n1nnnc1-2 | 5.5 | 124.1 | 3.2 | -3.2 | 6.9 | 13.7
CC(=O)c1c(COC(=O)c2ccncc2)nc2ccccc2[n+]1[O-] | 61.8*[fluorescence artefact?] | 33.7 | 1.9 | -1.9 | 49.8 | 8.6
COc1ccc(N2CCN(c3ncnc4c3[nH]c3ccccc34)CC2)cc1 | -9.2 | 93.3 | -2.3 | 2.3 | -7.9 | 5.4
COc1ccc(-c2c(NC(=O)c3ccco3)n(C)c3ccccc3c2=O)cc1 | -21.2 | 101.5 | -17.2 | 17.2 | -15.1 | 2.8
COc1cccc(N2CCN(C3CC(=O)N(c4ccc(F)c(Cl)c4)C3=O)CC2)c1 (stereo unspecified) | -2.0 | 96.5 | 96.0* | -96.0 | -17.8 | 87.8*
O=C(CC(Sc1ccccc1)c1cccs1)c1ccco1 (stereo unspecified) | -3.7 | 88.7 | -34.0 | 34.0 | -4.4 | -6.8
CN(C)c1ccc(O)c2c1CC1CC3[C@@H](N(C)C)C(=O)C(C(N)=O)=C(O)[C@]3(O)C(=O)C1=C2O (stereo partly specified) | 99.7*[fluorescence artefact?] | 1.8 | · | · | 98.1*[fluorescence artefact?] | ·
O=C(NCc1ccc2c(c1)OCO2)c1cc2ncc(Br)cn2n1 | 77.9*[fluorescence artefact?] | 23.8 | 8.9 | -8.9 | 79.7*[fluorescence artefact?] | 13.5
C/C(NCc1cccnc1)=C(\C#N)C(=O)NCc1ccccc1 | -0.4 | 102.5 | 0.9 | -0.9 | -3.1 | -14.8
CCOC(=O)CCC(=O)Nc1ccccc1C(N)=O | -3.1 | 129.2 | 5.9 | -5.9 | 52.5* | -9.8
CCOc1ccc2nc(NC(=O)c3cnc(C)cn3)sc2c1 | 6.0 | 61.3 | 39.4* | -39.4 | 14.9 | -126.5
CN(CC(=O)N1CCCC1)S(=O)(=O)c1cc(Cl)ccc1Cl | -21.2 | 106.6 | 6.9 | -6.9 | -14.2 | 22.0
CC(Oc1ccc(-c2ccccc2)c(F)c1)c1ccn(S(=O)(=O)c2ccc(Br)cc2)n1 (stereo unspecified) | · | · | 2.5 | -2.5 | · | -5.3
Cc1ccc(C(=O)Nc2c3c(nn2C(C)(C)C)CS(=O)(=O)C3)cc1C | 6.6 | 110.8 | -0.9 | 0.9 | 7.7 | -82.8
COc1ccc(C)cc1S(=O)(=O)N(CC(=O)NCc1ccc(Cl)cc1)Cc1ccccc1 | -10.1 | 90.1 | -24.2 | 24.2 | -4.7 | -45.4
O=C(CCc1ccccc1)Nc1nnc(-c2cccs2)o1 | 69.9* | 97.1 | · | · | 0.0 | ·
O=C(CSc1ncc(-c2ccccc2)nn1)NCc1ccco1 | 3.1 | 93.7 | -10.5 | 10.5 | 7.4 | -6.4
CC(C)[C@H](NC(=O)OC(C)(C)C)c1nnc(SCC(=O)Nc2ccc(Br)cc2)o1 | 2.3 | 106.8 | -13.6 | 13.6 | -5.1 | 9.2
O=C(COc1ccccc1)Nc1nc(-c2ccc(S(=O)(=O)N3CCOCC3)cc2)cs1 | 21.1 | 328.1*[fluorescence artefact?] | -17.0 | 17.0 | 19.4 | 5.7
CCOC(=O)c1cnc2cc(-c3ccc(C)cc3)nn2c1-c1ccccc1 | 46.2 | 247.0*[fluorescence artefact?] | -11.9 | 11.9 | 13.1 | -33.3
O=C(Nc1cccc2cccnc12)c1cccnc1 | 3.7 | 74.8 | -30.1 | 30.1 | 39.6 | -4.1
C=CCOC(=O)c1sc(N2C(=O)c3oc4ccccc4c(=O)c3C2c2ccco2)nc1C (stereo unspecified) | 61.1* | 37.8 | · | · | 53.8* | ·
Cc1ccc(OC2=NS(=O)(=O)c3ccccc32)cc1 | -0.1 | 83.7 | -24.8 | 24.8 | 7.5 | -3.5
COC(=O)C1=C(C)N(CC2CCCO2)C(=O)C1 (stereo unspecified) | -3.4 | 99.4 | 10.9 | -10.9 | -16.5 | -19.2
